We go through 26 compounds from PubChem BioAssay (NCATS).

Values joined by “and” are separate entries in the source; they are usually repeats but may differ in a detail not shown here. Identical values can stand only once. Unmarked numbers belong to inactive results. Records with an inconclusive call do not appear. Active and inactive are the calls of the source. Unless noted, the call rests on the fitted dose curve.

Sequence of 3',5'-cyclic-AMP phosphodiesterase 4B (Homo sapiens) (Q07343 whole entry, looked up): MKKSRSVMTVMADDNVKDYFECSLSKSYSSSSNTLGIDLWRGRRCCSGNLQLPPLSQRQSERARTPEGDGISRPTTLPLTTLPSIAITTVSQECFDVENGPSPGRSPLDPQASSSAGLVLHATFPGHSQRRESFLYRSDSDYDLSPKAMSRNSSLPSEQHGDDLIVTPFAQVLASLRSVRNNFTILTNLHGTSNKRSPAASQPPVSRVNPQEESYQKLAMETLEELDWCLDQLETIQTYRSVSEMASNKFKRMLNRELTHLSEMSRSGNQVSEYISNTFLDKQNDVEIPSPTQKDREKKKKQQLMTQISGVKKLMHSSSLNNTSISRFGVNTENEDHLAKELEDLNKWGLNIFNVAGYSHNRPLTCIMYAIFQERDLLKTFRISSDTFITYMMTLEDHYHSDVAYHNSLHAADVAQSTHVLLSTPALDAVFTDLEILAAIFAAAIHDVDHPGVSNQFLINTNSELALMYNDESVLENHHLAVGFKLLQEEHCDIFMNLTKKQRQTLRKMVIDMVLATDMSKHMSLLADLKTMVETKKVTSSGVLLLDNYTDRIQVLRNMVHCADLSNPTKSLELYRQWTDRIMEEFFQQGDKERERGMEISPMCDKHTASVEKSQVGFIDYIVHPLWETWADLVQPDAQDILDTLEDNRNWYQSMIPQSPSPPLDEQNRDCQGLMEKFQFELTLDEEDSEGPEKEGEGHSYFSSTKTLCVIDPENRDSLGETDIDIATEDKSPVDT

For the first assay, the target named is Glucocorticoid receptor (Homo sapiens) (UniProt P04150). The assay is described as follows: GR-EFC Redistribution (AID 451). Further: potency means the concentration at half of the fitted maximal effect. To be noted: CHO-K1 GR-EFC translocation, beta-gal luminescence, 2 h. The gist of the method: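 Translocation of GR-ED fusion to nuclear EA restores b-gal, read by luminescence after 1 h room-temperature detection. Engineered CHO-K1 biosensor cells, 1,000/well, exposed 2 h at 37 C to titrations up to 46 uM final.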
Sequence of Glucocorticoid receptor (Homo sapiens) (P04150 whole entry, looked up, the tested form may be a part): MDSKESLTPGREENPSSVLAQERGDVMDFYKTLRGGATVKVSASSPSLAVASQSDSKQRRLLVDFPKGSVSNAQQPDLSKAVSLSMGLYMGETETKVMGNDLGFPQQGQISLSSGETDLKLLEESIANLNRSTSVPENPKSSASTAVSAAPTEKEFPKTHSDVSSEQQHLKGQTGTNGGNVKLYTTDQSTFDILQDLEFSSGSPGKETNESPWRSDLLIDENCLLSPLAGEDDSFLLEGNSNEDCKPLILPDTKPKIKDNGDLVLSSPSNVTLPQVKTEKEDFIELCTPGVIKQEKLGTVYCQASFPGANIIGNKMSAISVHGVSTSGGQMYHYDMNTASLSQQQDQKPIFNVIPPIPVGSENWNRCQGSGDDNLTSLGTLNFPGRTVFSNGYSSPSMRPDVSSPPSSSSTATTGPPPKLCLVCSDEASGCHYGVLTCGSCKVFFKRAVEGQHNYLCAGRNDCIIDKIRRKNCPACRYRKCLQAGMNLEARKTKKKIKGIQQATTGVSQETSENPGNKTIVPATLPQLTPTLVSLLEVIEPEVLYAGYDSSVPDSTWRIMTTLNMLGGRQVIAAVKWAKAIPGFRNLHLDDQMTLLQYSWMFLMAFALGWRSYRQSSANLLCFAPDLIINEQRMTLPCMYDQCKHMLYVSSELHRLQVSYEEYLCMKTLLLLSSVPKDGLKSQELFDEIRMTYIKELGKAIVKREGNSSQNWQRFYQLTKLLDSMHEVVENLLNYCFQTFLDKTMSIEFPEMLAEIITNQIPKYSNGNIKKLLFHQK
Consider `COc1ccc2[nH]cc(CCNc3ncnc4ccc(-c5ccc6c(c5)OCO6)cc34)c2c1`, for which the Potency was above 46 µM.

Turning to `CN=C1N[C@H](c2ccccc2)N(c2ccccc2)S1`, the Potency is above 46 µM.

Consider `N#Cc1cccc(NC(=O)N2CC[C@@]3(CCCN(C(=O)c4cccc(F)c4)C3)C2)c1`, for which the Potency was above 46 µM.

Take `COc1cccc(-c2cc(NCCc3c[nH]c4ccc(OC)cc34)ncn2)c1`: the Potency was above 46 µM.

Turning to `N#CCCn1c(=O)c(-c2ccc(F)cc2)nc2cnc(Oc3cccc(Cl)c3)nc21`, the Potency is above 46 µM.

As for `COc1ccccc1CNc1ncnc2ccc(-c3ccccc3C#N)cc12`, the Potency was above 46 µM.

Regarding `Cc1ccccc1-c1ccc2ncnc(N(C)C)c2c1`, the Potency was above 46 µM.

For the compound `O=C(c1ccncc1)N1CCC2(CC1)CCN(c1ccncc1)CC2`, the Potency was above 46 µM.

Turning to `N[C@@H](C(=O)O)c1ccc(O)c(C(=O)O)c1`, the Potency is above 46 µM.

As for `O=c1ccc2cc(O)c(O)cc2o1`, the Potency was above 20.6 µM.

For the compound `COc1ccc2[nH]cc(CCNc3nc(-c4ccc(C(=O)N(C)C)cc4)nc4ccccc34)c2c1`, the Potency was above 46 µM.

With `Cc1cc(C)c(S(=O)(=O)Nc2ccccc2C(F)(F)F)c(C)c1`, the Potency was above 46 µM.

On to `CCCNC(=O)N1N=C(c2ccc(N)cc2)c2cc3c(cc2[C@H]1C)OCO3`, for which the Potency was above 46 µM.

On to `Cc1[nH]ccc2c1[nH]c1cc(=O)ccc12`, for which the Potency was > 20.6 µM and > 46 µM.

In the case of `CN(Cc1ccco1)c1ncnc2ccc(-c3ccc4c(c3)OCO4)cc12`, the Potency was above 46 µM.

For the compound `O=C(c1cnccn1)N1CCC2(CCCN(Cc3ccncc3)C2)CC1`, the Potency was above 46 µM.

As to `COc1cc2ccc(=O)oc2cc1O`, the Potency is > 20.6 µM and > 46 µM.

With `CC(C)CN1CCCC2(CCN(C(=O)c3ccco3)CC2)C1`, the Potency was above 46 µM.

As for `CCCCCCCNS(=O)(=O)c1cccc2c(Cl)cccc12`, the Potency was above 46 µM.

Regarding `O=[N+]([O-])c1cccc2c[nH]nc12`, the Potency is above 46 µM.

For the compound `CC[C@@]12CCCN3CCc4c(n(c5ccccc45)[C@](O)(C(=O)OC)C1)[C@H]32`, the Potency is > 20.6 µM and > 46 µM.

Regarding `N[C@H](Cn1ccc(=O)c(O)c1)C(=O)O`, the Potency is > 20.6 µM and > 46 µM.

Consider `COc1ccc2[nH]cc(CCNc3ncnc4ccc(-c5ccccc5C#N)cc34)c2c1`, for which the Potency was above 46 µM.

`CC(C)NC(=O)N1CC[C@@]2(CCCN(C(=O)c3ccco3)C2)C1`: the Potency was above 46 µM.

On to `CC(=O)Oc1ccccc1C(=O)Oc1ccccc1C(=O)O`, for which the Potency was above 20.6 µM.

The target in another assay is Mitogen-activated protein kinase 10 (Mus musculus) (UniProt Q61831). The experiment in a line: JNK3 AlphaScreen Assay (AID 530; active means well fitted curve in either direction with a large enough effect, not every such curve was filed as active;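 further: kinase came from lysate of stimulated human HepG2 cells; signal reports phosphorylation of biotinylated GST-cJun 1-79 at Ser73 with 10 µM ATP; on the % scale 0 is the no-effect control and ±100 the full control effect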). The settings on record: JNK3 lysate, c-Jun phosphorylation; series mostly up to 57.1 µM; activity change, negative = inhibition: at the top concentration. In short, it runs like this:
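qHTS titrations with 15 min compound pre-incubation before adding ATP (10 uM final). Read-out: AlphaScreen of Ser73-phosphorylated biotin-GST-cJun using HepG2 lysate JNK3 activated by IL-1β and TNFα.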
Background: Alpha assays give light when donor and acceptor beads are brought close together.
For `COc1ccc2[nH]cc(CCNc3ncnc4ccc(-c5ccc6c(c5)OCO6)cc34)c2c1`, the “activity change, negative = inhibition” value is -29.5%.

Consider `CN=C1N[C@H](c2ccccc2)N(c2ccccc2)S1`, for which the “activity change, negative = inhibition” value was -23.3%.

Regarding `N#Cc1cccc(NC(=O)N2CC[C@@]3(CCCN(C(=O)c4cccc(F)c4)C3)C2)c1`, the “activity change, negative = inhibition” value is 5.64%.

Take `N#CCCn1c(=O)c(-c2ccc(F)cc2)nc2cnc(Oc3cccc(Cl)c3)nc21`: the “activity change, negative = inhibition” value was 3.71%.

Consider `COc1ccccc1CNc1ncnc2ccc(-c3ccccc3C#N)cc12`, for which the “activity change, negative = inhibition” value was -4.75%.

In the case of `Cc1ccccc1-c1ccc2ncnc(N(C)C)c2c1`, the “activity change, negative = inhibition” value was -2.58%.

As to `O=C(c1ccncc1)N1CCC2(CC1)CCN(c1ccncc1)CC2`, the “activity change, negative = inhibition” value was 3.75%.

On to `N[C@@H](C(=O)O)c1ccc(O)c(C(=O)O)c1`, for which the “activity change, negative = inhibition” value was -6.12%.

On to `O=c1ccc2cc(O)c(O)cc2o1`, for which the “activity change, negative = inhibition” value was 4.89% [at 25.6 µM].

`COc1ccc2[nH]cc(CCNc3nc(-c4ccc(C(=O)N(C)C)cc4)nc4ccccc34)c2c1`: the “activity change, negative = inhibition” value was -8.92%.

On to `Cc1[nH]ccc2c1[nH]c1cc(=O)ccc12`, for which the Potency entry is “inactive”.

In the case of `CN(Cc1ccco1)c1ncnc2ccc(-c3ccc4c(c3)OCO4)cc12`, the “activity change, negative = inhibition” value is 2.1%.

`O=C(c1cnccn1)N1CCC2(CCCN(Cc3ccncc3)C2)CC1`: the “activity change, negative = inhibition” value was 6.55%.

On to `COc1cc2ccc(=O)oc2cc1O`, for which the Potency entry is “inactive”.

With `CC(C)CN1CCCC2(CCN(C(=O)c3ccco3)CC2)C1`, the “activity change, negative = inhibition” value was 0.447%.

Take `O=[N+]([O-])c1cccc2c[nH]nc12`: the “activity change, negative = inhibition” value was -24.9%.

As to `CC[C@@]12CCCN3CCc4c(n(c5ccccc45)[C@](O)(C(=O)OC)C1)[C@H]32`, the Potency result is “inactive”.

For `COc1cc2c(cc1OC)C(=O)Cc1ccc3c(c1CN(C)CC2)OCO3`, the “activity change, negative = inhibition” value was -7.7%.

Take `N[C@H](Cn1ccc(=O)c(O)c1)C(=O)O`: the Potency result was “inactive”.

For the compound `COc1ccc2[nH]cc(CCNc3ncnc4ccc(-c5ccccc5C#N)cc34)c2c1`, the “activity change, negative = inhibition” value is -20.7%.

For the compound `CC(C)NC(=O)N1CC[C@@]2(CCCN(C(=O)c3ccco3)C2)C1`, the “activity change, negative = inhibition” value is 4.37%.

For the compound `CC(=O)Oc1ccccc1C(=O)Oc1ccccc1C(=O)O`, the “activity change, negative = inhibition” value is -11.6% [at 25.6 µM].

The target in the next assay is 3',5'-cyclic-AMP phosphodiesterase 4B (Homo sapiens) (UniProt Q07343). The assay is described as follows: qHTS Assay for Inhibitors of PDE-IV (AID 607; active means well fitted activation curve with a large enough effect in the main read-out, with a control signal flat, not every such curve was filed as active; further: % of control where 0% means no effect). The settings on record: HEK293 ACTOne CNG channel cells, membrane potential fluorescence; series mostly up to 22.9 µM; activation (PDE inhibition): at the top concentration. In short, it runs like this:
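ACTOne HEK293 cells carry a modified cAMP-gated CNG channel and express endogenous PDE4; plated 1000 cells/well, compounds up to 22.9 uM final. Membrane-potential dye fluorescence (ex 535/em 590) was read; parental cells received 10 uM forskolin + 100 uM RO 20-1724.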
Regarding `COc1ccc2[nH]cc(CCNc3ncnc4ccc(-c5ccc6c(c5)OCO6)cc34)c2c1`, the “activation (PDE inhibition)” value was 8.05%.

Regarding `N#Cc1cccc(NC(=O)N2CC[C@@]3(CCCN(C(=O)c4cccc(F)c4)C3)C2)c1`, the “activation (PDE inhibition)” value is -9.73%.

`COc1cccc(-c2cc(NCCc3c[nH]c4ccc(OC)cc34)ncn2)c1`: the “activation (PDE inhibition)” value was 12.5%.

For the compound `N#CCCn1c(=O)c(-c2ccc(F)cc2)nc2cnc(Oc3cccc(Cl)c3)nc21`, the “activation (PDE inhibition)” value was -3.12%.

Regarding `O=C(c1ccncc1)N1CCC2(CC1)CCN(c1ccncc1)CC2`, the “activation (PDE inhibition)” value is 8.87%.

For `N[C@@H](C(=O)O)c1ccc(O)c(C(=O)O)c1`, the “activation (PDE inhibition)” value is -4.53%.

As for `O=c1ccc2cc(O)c(O)cc2o1`, the “activation (PDE inhibition)” value was 14.4%.

`COc1ccc2[nH]cc(CCNc3nc(-c4ccc(C(=O)N(C)C)cc4)nc4ccccc34)c2c1`: the “activation (PDE inhibition)” value is 24.1%.

Turning to `Cc1[nH]ccc2c1[nH]c1cc(=O)ccc12`, the Potency result is “inactive”.

Regarding `O=C(c1cnccn1)N1CCC2(CCCN(Cc3ccncc3)C2)CC1`, the “activation (PDE inhibition)” value was -6.02%.

Turning to `COc1cc2ccc(=O)oc2cc1O`, the Potency entry was “inactive”.

Take `CC[C@@]12CCCN3CCc4c(n(c5ccccc45)[C@](O)(C(=O)OC)C1)[C@H]32`: the Potency result was “inactive”.

In the case of `COc1cc2c(cc1OC)C(=O)Cc1ccc3c(c1CN(C)CC2)OCO3`, the “activation (PDE inhibition)” value is 8.23%.

On to `N[C@H](Cn1ccc(=O)c(O)c1)C(=O)O`, for which the Potency result is “inactive”.

`CC(C)NC(=O)N1CC[C@@]2(CCCN(C(=O)c3ccco3)C2)C1`: the “activation (PDE inhibition)” value is -4.62%.
